# In PubChem BioAssay AID623877 (Johns Hopkins Ion Channel Center, 2012):
# In all, about 340,000 compounds went through this assay and about 1,000 (0.29%) were called active.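 Rule for the calls: active = fluorescence-ratio B-score plate-corrected deviation score at least 3 library SD below zero, with starting fluorescence score within 5 deviations; inactive = the rest.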 Shown is part of a subset that was picked to be rich in actives.
# Biological target: Anoctamin-1 (Mus musculus) (UniProt Q8BHY3)
# Assay: mouse ANO1 channel activation – cell-based, HTS, primary screen (AID 623877);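 for B-score: channel opened by trigger with iodide after compound preincubation; score built on the fluorescence ratio of max minus min over baseline; more negative score means more quench and so TMEM16A activation or potentiation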
# Conditions: HEK293 TMEM16A/YFP-H148Q/I152L, iodide quench fluorescence, at 10 µM; stronger effect = lower value
# Chain of Anoctamin-1 (Mus musculus) (Q8BHY3 whole entry, looked up): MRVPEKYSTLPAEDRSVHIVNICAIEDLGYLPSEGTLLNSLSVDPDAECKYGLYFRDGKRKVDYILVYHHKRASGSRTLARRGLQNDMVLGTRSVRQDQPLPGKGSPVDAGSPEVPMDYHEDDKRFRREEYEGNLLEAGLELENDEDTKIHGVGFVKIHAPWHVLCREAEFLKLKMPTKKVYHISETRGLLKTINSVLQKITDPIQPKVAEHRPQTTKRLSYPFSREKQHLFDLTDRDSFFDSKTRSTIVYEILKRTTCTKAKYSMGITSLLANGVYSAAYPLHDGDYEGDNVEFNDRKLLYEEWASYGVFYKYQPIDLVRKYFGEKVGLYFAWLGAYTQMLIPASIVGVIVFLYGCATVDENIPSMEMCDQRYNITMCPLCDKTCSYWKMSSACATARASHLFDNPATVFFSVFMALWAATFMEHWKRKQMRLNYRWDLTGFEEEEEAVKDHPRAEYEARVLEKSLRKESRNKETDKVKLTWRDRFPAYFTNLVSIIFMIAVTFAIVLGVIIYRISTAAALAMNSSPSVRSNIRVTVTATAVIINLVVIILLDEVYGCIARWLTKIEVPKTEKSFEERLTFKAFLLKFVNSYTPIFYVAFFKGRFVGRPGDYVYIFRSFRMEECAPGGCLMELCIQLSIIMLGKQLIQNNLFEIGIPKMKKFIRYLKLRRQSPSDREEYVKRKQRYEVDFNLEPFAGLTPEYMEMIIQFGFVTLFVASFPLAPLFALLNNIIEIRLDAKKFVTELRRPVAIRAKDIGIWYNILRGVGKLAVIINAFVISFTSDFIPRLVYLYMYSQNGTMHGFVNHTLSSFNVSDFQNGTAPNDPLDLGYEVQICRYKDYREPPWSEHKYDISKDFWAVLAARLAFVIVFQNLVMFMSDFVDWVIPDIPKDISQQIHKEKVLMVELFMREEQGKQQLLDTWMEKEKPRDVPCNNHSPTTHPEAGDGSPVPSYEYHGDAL
row,Structure (SMILES),B-score
1,CC(=O)C[C@@H](O)CC(=O)[C@H]1OC(=O)CCCCCCc2ccccc21,-17.5 (active)
2,C#CCOCCOCCOCCNc1nc(N2CCN(C(=O)Cn3cc(CCCCN)nn3)CC2)nc(N2CCN(C(=O)[C@H](CCCCN)n3cc(CCC(=O)O)nn3)CC2)n1,inactive
3,CCCCCC(=O)NC(=S)NNC(=O)c1ccc([N+](=O)[O-])cc1,inactive
4,C#CCOCCOCCOCCNc1nc(N2CCN(C(=O)Cn3cc(CCO)nn3)CC2)nc(N2CCN(C(=O)Cn3cc(CCCN=C(N)N)nn3)CC2)n1,inactive
5,CC(=O)OCC(COC(C)=O)OC(C)=O,inactive
6,Cc1cc2c(cc1C)N(C(=O)CN1C(=O)c3ccccc3C1=O)C(C)(C)c1ssc(=S)c1-2,-9.51 (active)
7,Cc1cc(=O)n2nc(N3CCCC(C(=O)NCCC4=CCCCC4)C3)sc2n1 (configuration not stated),inactive
8,CCOC(=O)c1cc(NC(=O)SCC(=O)O)c(C)nc1C,inactive
9,Nc1c(Cl)cc(-c2csc(N3CCCC3c3nc4cc(Cl)c(Cl)cc4n3CCOCCO)n2)cc1Cl (configuration not stated),inactive
10,CCCCC(=O)NNC(=S)NC(=O)C(c1ccccc1)c1ccccc1,-5.16 (active)
11,Cc1noc(C)c1S(=O)(=O)NCCc1ccc(S(N)(=O)=O)cc1,inactive
12,O=C(NCCCN1CCN(c2ccccc2F)CC1)C1CCC(=O)N1C1CCCCC1 (configuration not stated),inactive
13,CSc1nc2sc3c(c2c(=O)[nH]1)CCc1ccccc1-3,inactive
14,Nc1nnc(SCC(=O)NC2CCCc3ccccc32)s1 (configuration not stated),-16.7 (active)
15,O=C(C[n+]1cc(Br)cc2ccccc21)c1ccc(F)cc1,inactive
16,CCN(CC)CCOc1ccc2c(c1)C(=NNC(=O)c1ccccn1)c1cc(OCCN(CC)CC)ccc1-2,inactive
17,CCCCSc1[nH]c(=O)c(C(=O)OCC)cc1C#N,inactive
18,O=C(c1ccc(OC2CCN(C/C=C/c3ccc(F)cc3)CC2)cc1)N1CCCCC1,inactive
19,O=C1C(=O)N(c2ccccc2)c2ccccc21,inactive
20,CCOC(=O)c1sc(/N=C/C2=C(O)CC(C)(C)CC2=O)c(C(=O)OCC)c1C,-35.4 (active)
21,Cc1ccccc1CSc1nnc(Cn2c(=O)sc3ccccc32)n1C,inactive
22,COc1ccc(Cn2c(O)c(/C=C3/C=CC=N3)c(=O)[nH]c2=O)cc1,-5.62 (active)
23,Cc1nc2cccnc2nc1C,inactive

row,Structure (SMILES),B-score
1,CCCOc1ccc(Cn2c(O)cc(=O)[nH]c2=O)cc1,inactive
2,O=C(O)CC1(CC(=O)Nc2cccc(C(F)(F)F)c2)CCCC1,inactive
3,C#CCOCCOCCOCCNc1nc(N2CCN(C(=O)CCCCCCCCCCNC(=O)[C@H]([C@@H](C)CC)n3cc(CCCCN=C(N)N)nn3)CC2)nc(N2CCN(C(=O)CCCCCCCCCCNC(=O)[C@H](CO)n3cc(CCCSC)nn3)CC2)n1,-27.8 (active)
4,CCn1c(SCC(=O)Nc2ccc3c(c2)OCCO3)nnc1C(C)C,inactive
5,Cc1ccc2c(c1)-c1c(ssc1=S)C(C)(C)N2C(=O)CN1C(=O)c2ccccc2C1=O,inactive
6,C=CCOc1cccc(C2C(C(=O)c3ccc(C)o3)=C(O)C(=O)N2c2nnc(C)s2)c1 (configuration not stated),inactive
7,C/C=C/C(=O)OCc1csc(CC(=O)Nc2ccccc2C)n1,inactive
8,CCOc1cc(/C=C2/N=C(c3ccc(C(C)(C)C)cc3)OC2=O)cc(Cl)c1OS(C)(=O)=O,inactive
9,O=C(COC(=O)c1cc[n+]([O-])cc1)Nc1ccc(Cl)c(C(F)(F)F)c1,inactive
10,COc1cccc(N2CCN(CC(=O)Nc3ccnn3C3CCCC3)CC2)c1,-41.6 (active)
11,Cc1ccc(CN2CCN(Cc3ccccc3-c3ccco3)CC2CCO)o1 (configuration not stated),inactive
12,O=S(=O)(NC(=S)Nc1ccccc1)c1ccc(F)cc1,inactive
13,COCC1CCCN(Cc2nc(-c3ccc4c(c3)OCO4)no2)C1 (configuration not stated),inactive
14,Cc1nc(SCC(=O)NC2CCCC2)[nH]c(=O)c1C,inactive
15,CCC(NC(=O)C1CCCC1)c1ccc(C)cc1 (configuration not stated),inactive
16,COc1ccc(Cl)cc1C(=O)NNC(=O)c1nc2nc(C)cc(C)n2n1,inactive
17,Cc1ccc(Cl)cc1N1CCN(C(=O)c2cccc3c(=O)c(C)c(-c4ccccc4)oc23)CC1,inactive
18,COC1=C/C(=C/c2c(N)n3nc(CC(=O)N4CCOCC4)sc3nc2=O)C=CC1=O,-12.3 (active)
19,CCn1c(Cc2ccccc2)nnc1SCc1nc2ccccc2c(=O)[nH]1,inactive
20,O=C(NCCN1CCOCC1)c1cccc(S(=O)(=O)Nc2ccc(F)cc2)c1,inactive
21,C=CCCN(Cc1ccccc1)S(=O)(=O)c1ccccc1Br,inactive
22,CC(C)CCN1CCN(Cc2ccc(C(F)(F)F)cc2)CC1CCO (configuration not stated),inactive
23,O=C(Nc1cccc(Cl)c1)C1CCCN(c2cnccn2)C1 (configuration not stated),inactive

row,Structure (SMILES),B-score
1,Nc1ncnc2c1cnn2C1CC(O)C(CO)O1 (configuration not stated),inactive
2,NS(=O)(=O)c1ccc(NC(=O)COC(=O)c2c3c(nc4ccccc24)/C(=C\c2ccc4c(c2)OCO4)CCC3)cc1,inactive
3,O=C(NCCCc1ccccc1)c1cc(COc2c(F)cccc2F)on1,inactive
4,COc1ccc(/C=C/CN2CCN(Cc3ccc(C)cc3)C(CCO)C2)cc1 (configuration not stated),inactive
5,CC(=O)C[C@H](O)CC(=O)[C@@H]1OC(=O)[C@@H](C)C/C=C\Cc2ccccc21,inactive
6,O=C(NCc1ccco1)C1CCCN(S(=O)(=O)c2ccccc2)C1 (configuration not stated),inactive
7,CC(C)CCN1CCN(C/C=C/c2ccco2)CC1CCO (configuration not stated),-7.6 (active)
8,CC(C)NC(=O)NC(=O)CSc1nnc(-c2ccccc2F)n1N,inactive
9,O=C(c1ccc(Cl)c(S(=O)(=O)N2CCCCC2)c1)N1CCCCCC1,inactive
10,CCn1c(SCC(=O)Nc2ccccc2F)nc2c(c1=O)SC(C)C2 (configuration not stated),inactive
11,CCC(C)n1[nH]c(=O)c2c(C)cc(C)nc21 (configuration not stated),-6.98 (active)
12,O=C(COC(=O)c1ccncc1)Nc1ccc2c(c1)OCO2,inactive
13,Cn1c(=O)c([N+](=O)[O-])c(Oc2ccccc2)c2ccccc21,-29 (active)
14,Cc1cc(=O)n2nc(N3CCCC3C(=O)NCCCN3CC(C)CC(C)C3)sc2n1 (configuration not stated),-18.1 (active)
15,O=C(Nc1ccccc1-c1nnn(CC(=O)N2CCN(c3ccccc3)CC2)n1)c1cccs1,inactive
16,NS(=O)(=O)c1ccc(N=Cc2ccc(Br)s2)cc1,inactive
17,Cc1ccc(S(=O)(=O)N2CCOCC2)cc1C(=O)Nc1ccccc1N1CCCC1,inactive
18,O=C(O)C1CCN(C(=O)c2cc(F)cc3c2OCOC3)CC1,inactive
19,Cn1nccc1NS(=O)(=O)c1ccc(F)cc1,inactive
20,CCCCNCc1ccc(SC)cc1,inactive
21,O=C(O)c1cccc2c1C(=O)N(C1CCCCC1)C2,inactive
